# Only a selection was taken, and hits are over-represented in it overall.
# TDP1 cell CPT: qHTS for Inhibitors of human tyrosyl-DNA phosphodiesterase 1 (TDP1): qHTS in cells in presence of CPT | chicken DT40 Tdp1-/-;hTDP1 cells + 20 nM CPT, ATP luminescence, 48 h | Potency, µM (doses to about 46.2 µM), for the others: at the top dose activity change, negative = growth inhibition, actives largely listed as inhibitors | 420,000 tested, 12% active | AID 686979, 2013; note: potency is the fitted concentration of half-maximal effect; nearly all actives have a fitted effect of over 55% in size
#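 Chicken DT40 Tdp1-/- cells stably complemented with human TDP1 were seeded at 400 cells/well in medium containing 20 nM camptothecin, exposed to pin-transferred compounds, and grown at 37 °C for at least 48 hr. Viability was read as ATP luminescence.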
# HT1080 IDH1KD tx: qHTS for induction of synthetic lethality in tumor cells producing 2HG: qHTS for the HT-1080-IDH1KD cell line | HT-1080 IDH1 knockdown viability, ATP luminescence, 48 h | Potency, µM (highest dose often 46.1 µM), for inactives: at the highest dose activity, negative = toxicity, hits mostly cytotoxic | 360,000 tested, 2% active | AID 686971, 2013;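 note: potency is the fitted concentration of half-maximal effect; 0% = DMSO wells and -100% = cell-free medium wells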
#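 % activity derives from luminescence (CellTiter-Glo), normalised to DMSO and no-cell wells. HT-1080-IDH1KD cells, 750/well, had 48 h compound exposure at 37 °C.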
# DT40 TDP1 no CPT: qHTS for Inhibitors of human tyrosyl-DNA phosphodiesterase 1 (TDP1): qHTS in cells in absence of CPT; Potency, µM (top dose mostly 46.2 µM), for the others: at the highest dose activity change, negative = growth inhibition, hits mostly inhibitors; 420,000 tested, 15% active; AID 686978, 2013; DT40 Tdp1-/- hTDP1 cells, no CPT, ATP luminescence, 48 h; note: potency is the fitted concentration of half-maximal effect; nearly all actives have a fitted effect of over 55% in size
#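 Cells were dispensed at 400 per well, compounds added by pin tool, plates incubated ≥48 hr at 37 °C, then CellTiter-Glo added for 30 min at room temperature before luminescence reading. Line: DT40 Tdp1-/- complemented with hTDP1; camptothecin omitted.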
# 12-LOX inh: Primary qHTS assay for inhibitors of human arachidonate 12S-lipoxygenase (ALOX12): Round 2; Polyunsaturated fatty acid lipoxygenase ALOX12 (Homo sapiens), P18054; purified 12hLO, xylenol orange hydroperoxide absorbance; Potency, µM (titrated, usually from 108 µM), for inactives: at the highest dose activity change, negative = inhibition, actives largely listed as inhibitors; 580,000 tested, 1.1% active; AID 1671190, 2021; note: potency is the fitted concentration of half-maximal effect
# Target sequence (P18054 whole entry, looked up): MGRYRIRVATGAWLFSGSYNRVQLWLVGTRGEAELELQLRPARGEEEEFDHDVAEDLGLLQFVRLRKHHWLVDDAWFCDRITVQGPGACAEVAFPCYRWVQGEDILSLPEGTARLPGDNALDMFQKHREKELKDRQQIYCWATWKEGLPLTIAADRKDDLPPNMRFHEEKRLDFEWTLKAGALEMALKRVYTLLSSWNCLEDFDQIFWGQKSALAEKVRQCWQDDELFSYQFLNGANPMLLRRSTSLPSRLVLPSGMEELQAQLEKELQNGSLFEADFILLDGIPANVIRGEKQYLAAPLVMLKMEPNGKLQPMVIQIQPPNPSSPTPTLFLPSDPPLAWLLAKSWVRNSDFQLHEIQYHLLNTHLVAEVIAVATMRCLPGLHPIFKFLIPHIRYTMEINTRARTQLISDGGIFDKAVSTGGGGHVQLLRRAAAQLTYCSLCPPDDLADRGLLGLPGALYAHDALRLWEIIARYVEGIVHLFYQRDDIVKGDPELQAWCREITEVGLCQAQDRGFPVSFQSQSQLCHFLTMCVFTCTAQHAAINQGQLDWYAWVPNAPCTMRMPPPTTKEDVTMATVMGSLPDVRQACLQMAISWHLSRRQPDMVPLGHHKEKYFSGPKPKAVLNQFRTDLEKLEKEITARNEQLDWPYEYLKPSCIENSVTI
#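 Hydroperoxide product was detected by ferrous iron/xylenol orange as the 573 to 405 nm absorbance ratio. Arachidonic acid at 40 uM (final) was turned over for 30 min at room temperature by 150 nM human 12hLO, pH 7.0 Hepes buffer, after 15 min compound preincubation.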
# HT1080-NT tox: qHTS for induction of synthetic lethality in tumor cells producing 2HG: qHTS for the HT-1080-NT fibrosarcoma cell line. AID 686970, 2013. Potency, µM (top dose mostly 46.1 µM), without a hit: at the top dose activity, negative = less viability, most hits filed as cytotoxic. 360,000 tested, 1.6% active. HT-1080-NT fibrosarcoma viability, CellTiter-Glo ATP luminescence, 48 h;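 note: NT is the 2HG producing partner of a matched IDH1 knockdown line; potency is the fitted concentration of half-maximal effect; 0% = DMSO-treated cells and -100% = media-only wells without cells; nearly all actives have a fitted effect of over 55% in size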
#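 Viability of the 2HG-overproducing fibrosarcoma line after 48 hours of compound exposure at 37 degrees C was determined by luminescence with CellTiter-Glo, and concentration-effect curves were then fitted and categorized.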
# IL-1B inflam inh: qHTS for Inhibitors of Inflammasome Signaling: IL-1-beta AlphaLISA Primary Screen; activity change, % at 57.5 µM; 360,000 tested, 4.7% active; AID 743279, 2014; THP-1 LPS/ATP IL-1B secretion, AlphaLISA, 16 h; active compounds read low; in the data active = activity change below about -50%; inconclusive = mostly about -30% to -49%
#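 THP-1 cells pretreated 1 hr with compounds (up to 57.5 uM final), then stimulated with LPS (250 ng/mL final) plus ATP (1.25 mM final); secreted IL-1B measured by AlphaLISA after 16 hr, decreased signal indicating inhibition.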
# * hit, by the source's call; i = inactive; ? = inconclusive; · = no result shown; [ ] = another dose, or the depositor's remark. Unless noted, calls come from the whole dose curve; as a rule, active = well fitted curve in the direction sought with a large enough effect; inconclusive = small, poorly fitted or top-dose-only effect, or another doubt; inactive = no such curve, though single readings can be large; an effect the other way counts as inactive or inconclusive. Unless noted, % is set by controls: 0 for no effect and ±100 for the full control effect.
SMILES,TDP1 cell CPT,HT1080 IDH1KD tx,DT40 TDP1 no CPT,12-LOX inh,HT1080-NT tox,IL-1B inflam inh
CN(C(=O)CN1CCN(c2oc(-c3ccco3)nc2C#N)CC1)c1ccccc1,·,·,·,-22%,·,·
CN(C)CC1C2CCC(C2)C1O (stereo not given),-3%,21%,?,-19%,24%,-10
CCC(C(=O)Nc1cccnc1)c1ccccc1 (stereo not given),-5%,7%,-10%,-3%,1%,9
NC(=O)c1nsc(C(=O)N(c2cccc(O)c2)C(C(=O)NC2CCCC2)c2ccc(Cl)cc2)c1N (stereo not given),4%,-4%,?,-31%,-10%,-1
Cc1c(C(=O)N2CCCCC2)c(S(=O)(=O)NCc2ccccc2Cl)c(C)n1C,23µM*,10%,?,-29%,3%,0
CC(C)c1ccc(N(CC(=O)N/N=C/c2ccc(OC3CSC3)cc2)S(=O)(=O)c2ccccc2)cc1,23µM*,0%,?,-18%,-3%,-26
Cc1cc(OCC(=O)OC(C)C(=O)Nc2ccc(N3CCOCC3)cc2)ccc1Cl (stereo not given),-6%,4%,17%,-7%,4%,4
Cc1ccc(-c2ocnc2C(=O)Nc2ccc(C)c(C)c2)s1,·,·,·,-3%,·,·
CCOC(=O)[C@@H]1[C@H]2COc3ccccc3[C@@H]2N2C(=O)N(c3cccc(Cl)c3)C(=O)[C@@]12C,?,1%,16µM*,0%,0%,-8
O[C@@H](Cc1ccccc1)[C@@H](/C=C/c1ccccc1)N(Cc1ccccc1)Cc1ccccc1,·,·,·,-22%,·,·
CCN(CC)S(=O)(=O)c1cc(NC(=O)C(=O)c2c(-c3ccccc3)cc3ccccn23)ccc1C,21µM*,-19%,23µM*,-10%,-3%,2
COc1ccc(N2CCN(C(=O)CCCCn3c(=O)[nH]c4ccsc4c3=O)CC2)cc1,?,-11%,26µM*,-1%,14%,15
CC1(C(=O)NCCc2c[nH]c3ccccc23)CCN1Cc1ccccc1OC(F)F (stereo not given),18µM*,?,?,-19%,23µM*,-20
O=C(C[C@H]1C(=O)N(Cc2cccnc2)C[C@@H]1Cc1ccccc1)Nc1ccc(Br)cc1,?,?,15µM*,?,?,?
CCOc1cc(NC(=O)C2CCCCC2)c(OCC)cc1NC(=O)c1ccccn1,3.7µM*,12%,1.6µM*,3%,6%,13
COC(=O)c1cc(F)c(-n2cncn2)c(F)c1,-6%,-5%,-5%,9%,5%,-5
Cc1ccc(NC(=O)C2CC(=O)N(c3n[nH]c4cccc(F)c34)C2)cc1C (stereo not given),·,·,·,7%,·,·
CCc1ccc(NC(=O)C2CCC(CNS(=O)(=O)c3ccc4c(c3)CC(C)N4C(C)=O)CC2)cc1 (stereo not given),21µM*,·,7.3µM*,4%,·,·
COc1ccc(-c2nnc(SCC(=O)Nc3nc4ccccc4s3)n2C)cc1,1%,6%,-14%,-4%,11%,-2
Cc1ccc(C(=O)OCc2cc(=O)n3nc(CC(C)C)sc3n2)cc1,-26%,·,-6%,-10%,·,·
O=C1NC(c2ccccc2)=N/C1=C/c1ccco1,-2%,-23%,2%,?,-30%,-10
CC(=O)N1CCN(c2ccc(NC(=O)c3ccco3)cc2Cl)CC1,-3%,-3%,5%,i,-4%,-4
CC1=NN(C(N)=S)C(=O)C1N=Nc1ccc(O)cc1 (stereo not given),-20%,-22%,26µM*,?,-14%,49
CCOc1cc(NC(=O)CCl)c(OCC)cc1NC(=O)CCl,2.9µM*,?,1.2µM*,-13%,?,-81*
O=C(N/N=C/c1cccc([N+](=O)[O-])c1)C1COc2ccccc2O1 (stereo not given),24%,-3%,-16%,-5%,-6%,-3
SMILES,TDP1 cell CPT,HT1080 IDH1KD tx,DT40 TDP1 no CPT,12-LOX inh,HT1080-NT tox,IL-1B inflam inh
CCOc1cc(CNCCSc2nnnn2C)cc(Cl)c1OCc1ccc(Cl)cc1,13µM*,·,13µM*,?,·,·
O=C1NCCN(Cc2cccc(Oc3ccccc3)c2)C1CC(=O)N1CCCOCC1 (stereo not given),·,·,·,6%,·,·
CCc1cc2c(N3CCCCC3)ncnc2s1,?,-16%,?,28µM*,-16%,11
Cc1cc(O)ccc1Nc1nc(-c2cccnc2)cs1,-51%,?,-52%,-3%,-1%,-1
O=C(Nc1ccc(Cl)cc1)Nc1cccc2nsnc12,?,-3%,29µM*,138%,-5%,?
O=c1c2c([nH]c3ccc(Br)cc13)CCCC2,23µM*,-3%,?,155%,1%,-10
O=C1NN(c2ccccc2)C(=O)/C1=C/c1ccc(-c2ccc(Cl)c(C(=O)O)c2)o1,2%,-8%,-1%,?,-13%,47
Cc1cc2cc(C(c3nnnn3CC3CCCO3)N3CCCc4ccccc43)c(=O)[nH]c2cc1C (stereo not given),?,11µM*,?,-26%,?,?
CCOC(=O)c1[nH]c(C)c(C(=O)OCC)c1C,1%,10%,0%,15%[57.4 µM],7%,-24
COc1ccc2[nH]c(C)c(CCNC(=S)Nc3cc(C)ccc3C)c2c1,8.2µM*,1%,9.2µM*,?,-17%,4
CCCN1C(=O)c2ccccc2NC1c1ccc(OC)c(COc2ccc([N+](=O)[O-])c(C)c2)c1 (stereo not given),?,·,18µM*,·,·,·
COc1cc(/C=C2\SC(N)=NC2=O)ccc1OCC(=O)Nc1ccc(C)cc1,1.5µM*,0%,1.5µM*,10%,2%,-103*
c1cn(CCCN2CCCC2)c(-c2cc3n(n2)CCCNC3)n1,·,·,·,130%,·,·
